Measured values: PubChem BioAssay (EPA / NIEHS)
The source made the active and inactive calls. Rule for the calls: active = hit-call score of the fitted dose curve at least 0.9, where 1 is the maximum; inactive = score below 0.9.

Experiments:
Settings in all cases: mRNA level, 48 h; actives raise or lower the signal
[1] = read-out: Cytochrome P450 (CYP2B6), CYP2B6 (gene 1555); experiment: LTEA_HepaRG_CYP2B6: Life Technologies and Expression Analysis (LTEA) Assay for Cytochrome P450 (CYP2B6) using HepaRG (AID 2283481)
Method in brief: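 CYP2B6 transcript level quantified by qRT-PCR against three housekeeping genes, fitted bidirectionally relative to DMSO. HepaRG cultures received chemicals for 48 h, 8-point half-log series from 100 uM in 0.5% DMSO, duplicate wells, serum-free induction medium.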

[2] = read-out: Cytochrome P450 2C19 (Homo sapiens) (UniProt P33261); experiment: LTEA_HepaRG_CYP2C19: Life Technologies and Expression Analysis (LTEA) Assay for CYP2C19 using HepaRG (AID 2283482)
Method in brief: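 CYP2C19 transcript levels by qRT-PCR, normalized to three housekeeping genes, in HepaRG cells after 48 h chemical exposure. Eight-point half-log series topping at 100 uM, 0.5% DMSO vehicle. Increases and decreases both fitted against DMSO.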

CYP2C8 (gene 1558) = experiment: LTEA_HepaRG_CYP2C8: Life Technologies and Expression Analysis (LTEA) Assay for CYP2C8 using HepaRG (AID 2283483)
Method in brief: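 HepaRG (human liver line), 48 h chemical exposure, 8-pt half-log series from 100 uM, 0.5% DMSO vehicle. Readout: CYP2C8 transcript by qRT-PCR, housekeeping-normalized. Bidirectional fit vs DMSO baseline.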

CYP2C9 (gene 1559) = experiment: LTEA_HepaRG_CYP2C9: Life Technologies and Expression Analysis (LTEA) Assay for CYP2C9 using HepaRG (AID 2283484)
Method in brief: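 HepaRG, 48 h dosing, 8-pt half-log series, top 100 uM, 0.5% DMSO vehicle. Read-out: CYP2C9 transcript by TaqMan qRT-PCR, housekeeping-normalized (ACTB/GAPDH/POLR2A). Gain or loss fitted vs DMSO baseline.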

CYP2E1 (gene 1571) = experiment: LTEA_HepaRG_CYP2E1: Life Technologies and Expression Analysis (LTEA) Assay for CYP2E1 using HepaRG (AID 2283485)
Method in brief: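 Assay uses 48 h exposure of HepaRG hepatic cells, eight concentrations to 100 uM. Expression of CYP2E1 is quantified by TaqMan qRT-PCR with ACTB, GAPDH and POLR2A normalization; curves fitted in both directions relative to vehicle.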

CYP4A11 (gene 1579) = experiment: LTEA_HepaRG_CYP4A11: Life Technologies and Expression Analysis (LTEA) Assay for CYP4A11 using HepaRG (AID 2283486)
Method in brief: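 Readout is CYP4A11 transcript level by qRT-PCR, normalized to three housekeeping genes and fitted bidirectionally against 0.5% DMSO. Human HepaRG cells were treated 48 h, in duplicate, with an 8-point half-log series topping at 100 uM.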

[3] = read-out: Cytochrome P450 3A4 (Homo sapiens) (UniProt P08684); experiment: LTEA_HepaRG_CYP3A4: Life Technologies and Expression Analysis (LTEA) Assay for CYP3A4 using HepaRG (AID 2283487)
Method in brief: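 HepaRG, 48 h exposure, 8-pt CRC from 100 uM (half-log), 0.5% DMSO, duplicates; serum-free induction medium. Readout: CYP3A4 mRNA, qRT-PCR, ACTB/GAPDH/POLR2A normalization. Bidirectional fit vs DMSO.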

[4] = read-out: DNA damage-inducible transcript 3 (DDIT3), DDIT3 (gene 1649); experiment: LTEA_HepaRG_DDIT3: Life Technologies and Expression Analysis (LTEA) Assay for DNA damage-inducible transcript 3 (DDIT3) using HepaRG (AID 2283488)
Method in brief: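 Eight-point concentration-response (100 uM highest, half-log dilutions) in HepaRG, 48 h, duplicate wells. Endpoint: qRT-PCR mRNA, normalized (ACTB, GAPDH, POLR2A), bidirectional fitting with DMSO as baseline.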

[5] = read-out: Pro-epidermal growth factor (Homo sapiens) (UniProt P01133); experiment: LTEA_HepaRG_EGF: Life Technologies and Expression Analysis (LTEA) Assay for Epidermal growth factor (EGF) using HepaRG (AID 2283489)
Method in brief: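 EGF transcript measured by Fluidigm TaqMan qRT-PCR with three housekeeping genes for normalization, 48 h after dosing HepaRG cultures in duplicate (top 100 uM, half-log steps, 0.5% DMSO vehicle). Gain or loss relative to DMSO fitted.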

[6] = read-out: Early growth response protein 1 (EGR1) transcription factor, EGR1 (gene 1958); experiment: LTEA_HepaRG_EGR1: Life Technologies and Expression Analysis (LTEA) Assay for Early growth response protein 1 (EGR1) transcription factor using HepaRG (AID 2283490)
Method in brief: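 HepaRG, 48 h exposure, 8-pt half-log series from 100 uM, 0.5% DMSO vehicle; EGR1 transcript by TaqMan qRT-PCR (Fluidigm array), housekeeping-normalized; bidirectional fit relative to DMSO baseline.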

[7] = read-out: Ezrin (EZR), EZR (gene 7430); experiment: LTEA_HepaRG_EZR: Life Technologies and Expression Analysis (LTEA) Assay for Ezrin (EZR) using HepaRG (AID 2283491)
Method in brief: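 Read-out is EZR transcript level by qRT-PCR, normalized to three housekeeping genes and fitted bidirectionally against the DMSO control. Human HepaRG cells received test chemicals for 48 h at eight half-log concentrations up to 100 uM in 0.5% DMSO.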

[8] = read-out: Cytochrome P450 3A7 (Homo sapiens) (UniProt P24462); experiment: LTEA_HepaRG_CYP3A7: Life Technologies and Expression Analysis (LTEA) Assay for CYP3A7 using HepaRG (AID 2283492)
Method in brief: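 CYP3A7 transcript measured by qRT-PCR (ACTB, GAPDH, POLR2A normalization) after 48 h chemical exposure of HepaRG cells in duplicate. Eight half-log concentrations, maximum 100 uM, 0.5% DMSO vehicle; bidirectional curve fitting against DMSO baseline.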

CYP3A5 (gene 1577) = experiment: LTEA_HepaRG_CYP3A5: Life Technologies and Expression Analysis (LTEA) Assay for CYP3A5 using HepaRG (AID 2283493)
Method in brief: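 Readout was CYP3A5 mRNA by qRT-PCR. HepaRG cultures were exposed for 48 h in serum-free induction medium to chemicals at up to 100 uM, and responses were fitted in both directions relative to DMSO vehicle.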

[9] = read-out: Fatty Acid-Binding Protein 1 (FABP1), FABP1 (gene 2168); experiment: LTEA_HepaRG_FABP1: Life Technologies and Expression Analysis (LTEA) Assay for Fatty Acid-Binding Protein 1 (FABP1) using HepaRG (AID 2283494)
Method in brief: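 qRT-PCR readout of FABP1 transcript (normalized to three housekeeping genes) after 48 h chemical exposure of HepaRG cells; eight concentrations, half-log steps, max 100 uM, 0.5% DMSO vehicle; gain or loss fitted relative to DMSO baseline.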

[10] = read-out: Cytochrome P450 4A22 (Homo sapiens) (UniProt Q5TCH4); experiment: LTEA_HepaRG_CYP4A22: Life Technologies and Expression Analysis (LTEA) Assay for Cytochrome P450 4A22 (CYP4A22) using HepaRG (AID 2283495)
Method in brief: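 Gene expression measured by qRT-PCR against three housekeeping genes (ACTB, GAPDH, POLR2A), with gain or loss fitted relative to 0.5% DMSO vehicle. HepaRG cultures received 48 h chemical treatment, top concentration 100 uM, half-log steps, duplicate wells.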

[11] = read-out: Cytochrome P450 7A1 (Homo sapiens) (UniProt P22680); experiment: LTEA_HepaRG_CYP7A1: Life Technologies and Expression Analysis (LTEA) Assay for Cytochrome P450 7A1 (CYP7A1) using HepaRG (AID 2283496)
Method in brief: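 Using 0.5% DMSO as vehicle and baseline, chemicals were tested in duplicate over an 8-point range from 100 uM on HepaRG cells for 48 h; qRT-PCR signals were normalised to ACTB, GAPDH and POLR2A.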

[12] = read-out: growth arrest and DNA damage 45 (GADD45G), GADD45G (gene 10912); experiment: LTEA_HepaRG_GADD45G: Life Technologies and Expression Analysis (LTEA) Assay for growth arrest and DNA damage 45 (GADD45G) using HepaRG (AID 2283499)
Method in brief: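 GADD45G transcript level by qRT-PCR (housekeeping-normalized: ACTB, GAPDH, POLR2A) after 48 h chemical treatment of a single HepaRG lot in serum-free induction medium; eight-point half-log series up to 100 uM in 0.5% DMSO, duplicates, up- or down-regulation scored.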

[13] = read-out: cysteine-aspartic acid protease (CASP8), CASP8 (gene 841); experiment: LTEA_HepaRG_CASP8: Life Technologies and Expression Analysis (LTEA) Assay for cysteine-aspartic acid protease (CASP8) using HepaRG (AID 2283480)
Method in brief: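 qRT-PCR readout of CASP8 mRNA, normalized to three housekeeping genes, after 48 h chemical exposure of HepaRG cells; 8-point half-log series, top 100 uM, 0.5% DMSO vehicle. Bidirectional curve fitting against DMSO baseline.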

[14] = read-out: Glutathione S-Transferase (GSTA2), GSTA2 (gene 2939); experiment: LTEA_HepaRG_GSTA2: Life Technologies and Expression Analysis (LTEA) Assay for Glutathione S-Transferase (GSTA2) using HepaRG (AID 2283497)
Method in brief: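 qRT-PCR readout of GSTA2 transcript, normalized to three housekeeping genes, fitted bidirectionally against 0.5% DMSO baseline. Differentiated HepaRG cells received compound for 48 h at 8 concentrations (top 100 uM, half-log steps).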

Measured: AC50

Chain of Cytochrome P450 3A4 (Homo sapiens) (P08684 whole entry, looked up): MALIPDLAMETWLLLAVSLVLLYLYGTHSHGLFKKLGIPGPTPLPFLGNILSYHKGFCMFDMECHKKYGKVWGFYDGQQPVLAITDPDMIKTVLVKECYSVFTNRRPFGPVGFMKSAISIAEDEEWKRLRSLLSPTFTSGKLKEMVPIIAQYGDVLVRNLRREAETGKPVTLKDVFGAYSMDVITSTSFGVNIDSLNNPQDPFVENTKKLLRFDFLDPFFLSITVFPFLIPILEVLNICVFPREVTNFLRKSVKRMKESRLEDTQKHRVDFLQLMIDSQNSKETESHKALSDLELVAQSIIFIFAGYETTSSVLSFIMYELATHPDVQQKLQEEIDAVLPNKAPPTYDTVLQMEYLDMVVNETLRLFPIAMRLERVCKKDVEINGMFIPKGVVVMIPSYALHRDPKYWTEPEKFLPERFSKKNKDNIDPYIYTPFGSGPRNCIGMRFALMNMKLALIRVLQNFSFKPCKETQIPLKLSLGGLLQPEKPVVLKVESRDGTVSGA
Chain of Cytochrome P450 3A7 (Homo sapiens) (P24462 whole entry, looked up): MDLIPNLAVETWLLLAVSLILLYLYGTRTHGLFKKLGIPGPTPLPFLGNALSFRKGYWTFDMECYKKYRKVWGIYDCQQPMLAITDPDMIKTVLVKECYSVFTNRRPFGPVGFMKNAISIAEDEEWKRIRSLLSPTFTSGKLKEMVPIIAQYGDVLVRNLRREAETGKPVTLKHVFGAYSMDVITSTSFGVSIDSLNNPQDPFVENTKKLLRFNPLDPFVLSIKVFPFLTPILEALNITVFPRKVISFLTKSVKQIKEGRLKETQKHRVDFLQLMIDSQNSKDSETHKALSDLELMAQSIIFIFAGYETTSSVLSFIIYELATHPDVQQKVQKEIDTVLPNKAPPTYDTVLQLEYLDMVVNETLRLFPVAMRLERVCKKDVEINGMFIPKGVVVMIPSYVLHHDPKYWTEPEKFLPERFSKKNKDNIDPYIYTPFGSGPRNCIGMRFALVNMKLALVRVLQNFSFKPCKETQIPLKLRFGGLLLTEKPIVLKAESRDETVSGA
Chain of Cytochrome P450 2C19 (Homo sapiens) (P33261 whole entry, looked up): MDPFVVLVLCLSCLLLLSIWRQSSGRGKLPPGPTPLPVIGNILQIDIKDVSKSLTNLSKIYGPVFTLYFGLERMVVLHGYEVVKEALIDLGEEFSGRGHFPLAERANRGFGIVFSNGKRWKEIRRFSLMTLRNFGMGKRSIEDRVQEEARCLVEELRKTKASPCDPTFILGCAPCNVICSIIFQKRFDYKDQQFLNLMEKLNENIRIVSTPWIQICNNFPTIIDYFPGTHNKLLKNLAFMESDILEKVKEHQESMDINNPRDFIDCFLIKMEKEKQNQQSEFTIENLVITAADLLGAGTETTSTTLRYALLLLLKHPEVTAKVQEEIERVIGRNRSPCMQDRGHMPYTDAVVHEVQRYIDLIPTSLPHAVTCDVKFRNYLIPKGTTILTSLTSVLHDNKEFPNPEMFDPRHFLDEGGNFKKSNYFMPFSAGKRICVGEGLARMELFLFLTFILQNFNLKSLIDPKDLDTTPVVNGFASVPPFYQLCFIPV

CCc1ccc(C(=O)NN(C(=O)c2cc(C)cc(C)c2)C(C)(C)C)cc1
active: [1] 92.4 µM | [2] 2.71 µM | CYP2C8 (gene 1558) 12.1 µM | CYP2E1 (gene 1571) 42.4 µM | CYP4A11 (gene 1579) 77.2 µM | [3] 3.75 µM | [6] 50 µM | [8] 12.1 µM | [9] 50 µM | [10] 74.4 µM | [11] 4.22 µM
inactive: CYP2C9 (gene 1559) | [4] | [5] | [7] | CYP3A5 (gene 1577) | [12]

O=C(O)COc1ccc(Cl)cc1Cl
active: [1] 20.8 µM | [2] 19.6 µM | CYP2C8 (gene 1558) 22 µM | CYP2E1 (gene 1571) 29.3 µM | CYP4A11 (gene 1579) 38.1 µM | [8] 27.7 µM
not listed: [14]
inactive: all other assays above

Clc1ccccc1-c1nnc(-c2ccccc2Cl)nn1
active: [1] 7.28 µM | [2] 15.3 µM | CYP2E1 (gene 1571) 20.7 µM | [3] 9.38 µM | [8] 6.87 µM | [9] 18.8 µM | [11] 24 µM
not listed: [14]
inactive: all other assays above

C#CCN1C(=O)COc2cc(F)c(N3C(=O)C4=C(CCCC4)C3=O)cc21
active: [1] 0.84 µM | [2] 6.97 µM | CYP2E1 (gene 1571) 26.1 µM | CYP4A11 (gene 1579) 20.5 µM | [3] 3.65 µM | [6] 12 µM | [8] 0.97 µM | [9] 25.4 µM | [10] 16.1 µM
inactive: CYP2C8 (gene 1558) | CYP2C9 (gene 1559) | [4] | [5] | [7] | CYP3A5 (gene 1577) | [11] | [12]

CN1CSC(=S)N(C)C1
not listed: [14]
inactive: all other assays above

CCOCN(C(=O)CCl)c1c(C)cccc1CC
inactive: [3] | [4] | [5] | [6] | [7] | CYP3A5 (gene 1577)
active: [1] 0.077 µM | [2] 89.5 µM | CYP2C8 (gene 1558) 83.6 µM | CYP2C9 (gene 1559) 80.2 µM | CYP2E1 (gene 1571) 81.3 µM | CYP4A11 (gene 1579) 83.5 µM | [8] 86.2 µM | [9] 87.7 µM | [10] 92.5 µM | [11] 84.6 µM | [14] 83.4 µM | [12] 77.9 µM
